Where “and” joins values, the source holds several entries; their conditions need not be identical. Equal entries are not always repeated. Screen size: about 5,500 compounds; about 2,000 (36%) were called active. Another 18% or so got no clear call; they are omitted. Rule as the data show it: active = normalized growth mostly below about 0.91 (no sharp cut-off); inconclusive = no clear call, values can overlap the other calls; inactive = mostly above about 0.92. The list shows a part of the results.
Assay: chemical genetic growth profiling, strain panel (AID 1159580);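 also: tested at 20 µM; growth read once vehicle control cultures reached saturation at 30 °C; 1 = growth at the plate median or of vehicle wells; lower values mean less growth of the strain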
Conditions: growth OD
[1] = S. cerevisiae deletion strains, locus YAL013W, strain DEP1, stronger effect = lower value
[2] = S. cerevisiae deletion strains, locus YAL040C, strain CLN3, stronger effect = lower value
[3] = S. cerevisiae deletion strains, locus YCL061C, strain MRC1 (second series), stronger effect = lower value
[4] = S. cerevisiae deletion strains, locus YDR150W, strain NUM1, stronger effect = lower value
[5] = S. cerevisiae deletion strains, locus YER002W, strain NOP16, stronger effect = lower value
[6] = S. cerevisiae deletion strains, locus YMR307W, strain GAS1, stronger effect = lower value
[7] = S. cerevisiae deletion strains, locus YNL128W, strain TEP1, stronger effect = lower value
[8] = S. cerevisiae deletion strains, locus YNL153C, strain GIM3, stronger effect = lower value
[9] = S. cerevisiae deletion strains, locus YNL175C, strain NOP13, stronger effect = lower value
[10] = S. cerevisiae deletion strains, locus YNL197C, strain WHI3, stronger effect = lower value
[11] = S. cerevisiae deletion strains, locus YNL224C, strain SQS1, stronger effect = lower value
[12] = S. cerevisiae deletion strains, locus YOR083W, strain WHI5 (second series), stronger effect = lower value
[13] = S. cerevisiae deletion strains, locus YPL055C, strain LGE1, stronger effect = lower value
[14] = S. cerevisiae deletion strains, locus YJR075W, strain HOC1, stronger effect = lower value
[15] = S. cerevisiae deletion strains, locus YPL241C, strain CIN2, stronger effect = lower value

Measured: normalized growth

CCN1C(=O)C=CC1=O
inactive: [1] 1.04 | [2] 1 | [3] 1.01 | [4] 1.01 | S. cerevisiae deletion strains, locus YDR363W, strain ESC2, stronger effect = lower value 0.992 | [5] 1 | [6] 1.02 | [7] 1.03 | [8] 1.02 | [9] 1.01 | [10] 1.01 | [11] 1 | [12] 1.07 | [13] 1.09

CC12C(=O)OC(=O)C1(C)C1CCC2O1 (configuration not stated)
inactive: [2] 0.905 | [3] 0.975 | [5] 0.925 | [14] 1.04 | [7] 0.954 | [13] 1.05 | [15] 0.967
active: [9] 0.887 | [10] 0.879 | [11] 0.911 | [12] 0.85

C[C@@]12C(=O)OC(=O)[C@]1(C)C1CCC2O1
inactive: [1] 0.966 | S. cerevisiae deletion strains, locus YDL035C, strain GPR1, stronger effect = lower value 0.919 | S. cerevisiae deletion strains, locus YDL101C, strain DUN1, stronger effect = lower value 0.971 | S. cerevisiae deletion strains, locus YDL134C, strain PPH21, stronger effect = lower value 0.939 | [4] 0.926 | S. cerevisiae deletion strains, locus YER110C, stronger effect = lower value 0.902 | S. cerevisiae deletion strains, locus YGL248W, strain PDE1, stronger effect = lower value 0.932 | S. cerevisiae deletion strains, locus YGR078C, strain PAC10, stronger effect = lower value 0.869 | S. cerevisiae deletion strains, locus YGR229C, strain SMI1, stronger effect = lower value 1.02 | S. cerevisiae deletion strains, locus YGR252W, strain gcn5, stronger effect = lower value 0.848 | S. cerevisiae deletion strains, locus YIL066C, strain RNR3, stronger effect = lower value 0.924 | S. cerevisiae deletion strains, locus YIL073C, strain SPO22, stronger effect = lower value 0.968 | S. cerevisiae deletion strains, locus YJL134W, strain LCB3, stronger effect = lower value 0.929 | S. cerevisiae deletion strains, locus YJL187C, strain SWE1 (second series), stronger effect = lower value 0.895 | S. cerevisiae deletion strains, locus YJR043C, strain POL32, stronger effect = lower value 0.862 | [14] 0.964 | S. cerevisiae deletion strains, locus YKL190W, strain CNB1, stronger effect = lower value 0.94 | S. cerevisiae deletion strains, locus YLR039C, strain RIC1, stronger effect = lower value 0.918 | S. cerevisiae deletion strains, locus YLR058C, strain SHM2, stronger effect = lower value 0.931 | S. cerevisiae deletion strains, locus YLR262C, strain YPT6, stronger effect = lower value 1 | S. cerevisiae deletion strains, locus YLR330W, strain CHS5, stronger effect = lower value 0.923 | S. cerevisiae deletion strains, locus YLR342W, strain FKS1 (second series), stronger effect = lower value 1.11 | S. cerevisiae deletion strains, locus YLR418C, strain cdc73, stronger effect = lower value 0.949 | [6] 1.13 | [7] 0.944 | S. cerevisiae deletion strains, locus YNL233W, strain BNI4, stronger effect = lower value 0.923 | S. cerevisiae deletion strains, locus YNL307C, strain MCK1, stronger effect = lower value 0.922 | S. cerevisiae deletion strains, locus YOL006C, strain TOP1, stronger effect = lower value 0.835 | S. cerevisiae deletion strains, locus YOL012C, strain htz1 0.4 | S. cerevisiae deletion strains, locus YOR061W, strain CKA2, stronger effect = lower value 0.905 | S. cerevisiae deletion strains, locus YOR184W, strain ser1, stronger effect = lower value 0.939 | [15] 0.932 | S. cerevisiae strains, strain wild type, stronger effect = lower value 0.94
active: S. cerevisiae deletion strains, locus YBR021W, strain FUR4, stronger effect = lower value 0.808 | S. cerevisiae deletion strains, locus YBR229C, strain ROT2, stronger effect = lower value 0.913 | S. cerevisiae deletion strains, locus YCL029C, strain bik1, stronger effect = lower value 0.685 | S. cerevisiae deletion strains, locus YDL074C, strain BRE1, stronger effect = lower value 0.662 | S. cerevisiae deletion strains, locus YDL185W, strain tfp1, stronger effect = lower value 0.106 | S. cerevisiae deletion strains, locus YDL192W, strain arf1, stronger effect = lower value 0.87 | S. cerevisiae deletion strains, locus YDR101C, strain arx1, stronger effect = lower value 0.715 | S. cerevisiae deletion strains, locus YDR162C, strain NBP2, stronger effect = lower value 0.824 | S. cerevisiae deletion strains, locus YDR318W, strain mcm21, stronger effect = lower value 0.681 | S. cerevisiae deletion strains, locus YDR388W, stronger effect = lower value 0.85 | S. cerevisiae deletion strains, locus YDR502C, strain sam2, stronger effect = lower value 0.826 | S. cerevisiae deletion strains, locus YEL061C, strain CIN8, stronger effect = lower value 0.91 | S. cerevisiae deletion strains, locus YER155C, strain BEM2, stronger effect = lower value 0.887 | S. cerevisiae deletion strains, locus YER167W, strain BCK2, stronger effect = lower value 0.895 | S. cerevisiae deletion strains, locus YGL078C, strain dbp3, stronger effect = lower value 0.15 | S. cerevisiae deletion strains, locus YGL086W, strain mad1, stronger effect = lower value 0.911 | S. cerevisiae deletion strains, locus YGR135W, strain pre9, stronger effect = lower value 0.785 | S. cerevisiae deletion strains, locus YHR030C, strain SLT2, stronger effect = lower value 0.0503 and 0.0957 | S. cerevisiae deletion strains, locus YHR079C, strain IRE1 (second series), stronger effect = lower value 0.782 | S. cerevisiae deletion strains, locus YHR079C, strain IRE1, stronger effect = lower value 0.173 | S. cerevisiae deletion strains, locus YHR094C, strain hxt1, stronger effect = lower value 0.861 | S. cerevisiae deletion strains, locus YHR129C, strain ARP1, stronger effect = lower value 0.877 | S. cerevisiae deletion strains, locus YHR200W, strain rpn10, stronger effect = lower value 0.82 | S. cerevisiae deletion strains, locus YIL125W, strain kgd1, stronger effect = lower value 0.23 | S. cerevisiae deletion strains, locus YIR030C, strain dcg1, stronger effect = lower value 0.869 | S. cerevisiae deletion strains, locus YJL095W, strain BCK1, stronger effect = lower value 0.0568 and 0.105 | S. cerevisiae deletion strains, locus YJL168C, strain set2, stronger effect = lower value 0.798 | S. cerevisiae deletion strains, locus YJR066W, strain TOR1, stronger effect = lower value 0.049 | S. cerevisiae deletion strains, locus YKL009W, strain mrt4, stronger effect = lower value 0.169 | S. cerevisiae deletion strains, locus YKL068W, stronger effect = lower value 0.288 | S. cerevisiae deletion strains, locus YKL085W, strain MDH1 (second series), stronger effect = lower value 0.17 | S. cerevisiae deletion strains, locus YKL085W, strain MDH1, stronger effect = lower value 0.17 | S. cerevisiae deletion strains, locus YKR001C, strain vps1, stronger effect = lower value 0.658 | S. cerevisiae deletion strains, locus YLR102C, strain apc9, stronger effect = lower value 0.833 | S. cerevisiae deletion strains, locus YLR113W, strain HOG1, stronger effect = lower value 0.182 | S. cerevisiae deletion strains, locus YLR268W, strain sec22, stronger effect = lower value 0.78 | S. cerevisiae deletion strains, locus YLR371W, strain rom2, stronger effect = lower value 0.879 | S. cerevisiae deletion strains, locus YML016C, strain PPZ1, stronger effect = lower value 0.91 | S. cerevisiae deletion strains, locus YML032C, strain rad52, stronger effect = lower value 0.69 | S. cerevisiae deletion strains, locus YML124C, strain tub3, stronger effect = lower value 0.853 | S. cerevisiae deletion strains, locus YMR078C, strain ctf18, stronger effect = lower value 0.753 | S. cerevisiae deletion strains, locus YMR223W, strain ubp8, stronger effect = lower value 0.8 | S. cerevisiae deletion strains, locus YMR263W, strain SAP30, stronger effect = lower value 0.877 | S. cerevisiae deletion strains, locus YNL067W, strain RPL9B, stronger effect = lower value 0.841 | [8] 0.671 | S. cerevisiae deletion strains, locus YNL183C, strain NPR1, stronger effect = lower value 0.0569 | S. cerevisiae deletion strains, locus YNL250W, strain rad50, stronger effect = lower value 0.144 | S. cerevisiae deletion strains, locus YNL271C, strain bni1, stronger effect = lower value 0.521 | S. cerevisiae deletion strains, locus YNL298W, strain CLA4, stronger effect = lower value 0.162 | S. cerevisiae deletion strains, locus YNL322C, strain KRE1, stronger effect = lower value 0.923 | S. cerevisiae deletion strains, locus YNR052C, strain pop2, stronger effect = lower value 0.791 | S. cerevisiae deletion strains, locus YOL147C, strain pex11, stronger effect = lower value 0.825 | S. cerevisiae deletion strains, locus YOR069W, strain VPS5, stronger effect = lower value 0.917 | S. cerevisiae deletion strains, locus YOR136W, strain idh2, stronger effect = lower value 0.906 | S. cerevisiae deletion strains, locus YOR144C, strain elg1, stronger effect = lower value 0.703 | S. cerevisiae deletion strains, locus YOR231W, strain MKK1, stronger effect = lower value 0.147 | S. cerevisiae deletion strains, locus YOR316C, strain cot1, stronger effect = lower value 0.854 | [13] 0.601 | S. cerevisiae deletion strains, locus YPL256C, strain CLN2, stronger effect = lower value 0.167 | S. cerevisiae deletion strains, locus YPR119W, strain clb2, stronger effect = lower value 0.861 | S. cerevisiae deletion strains, locus YPR141C, strain kar3, stronger effect = lower value 0.113 | S. cerevisiae deletion strains, locus YPR163C, strain tif3, stronger effect = lower value 0.585 | S. cerevisiae deletion strains, locus YPR167C, strain met16, stronger effect = lower value 0.786 | S. cerevisiae deletion strains, strain wtn01, stronger effect = lower value 0.834
